# Screening results deposited in PubChem BioAssay by several laboratories.
# A selection: hits, their analogues and other compounds. The true share with any hit is near 9.3%.
# M1 ag – M1 muscarinic receptor agonists, primary screen, CHO-M1 cells, Fluo-4 calcium, agonist mode. Muscarinic acetylcholine receptor M1. Fluo-4 calcium fluorescence; active compounds read high. B-score at 10 µM. 3% of 64,000 active;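 active means fluorescence rise, raw or as B-score row- and column-corrected plate score, outside the 99.7% band of its plate's samples, either direction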
# NADH coupling – inhibitors of PK/LDH coupling enzymes, profiling panel, artefact control, biochemical, MLSMR library. coupled PK/LDH NADH assays, four targets. IC50, µM (doses to about 10 µM), for inactives: at the top dose inhibition. 0.02% of 65,000 active;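 active means single-dose screening hits from any of four coupled enzyme assays that gave an IC50 when retested across doses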;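 further: the DPM-DC format reads NADH fluorescence rather than 340 nm absorbance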
# Autofluor 339 – intrinsic fluorescence of library compounds, ex339/em460 – biochemical, MLSMR library, data from DPM-DC assay, artefact control, profiling panel | fluorescence fold increase at 10 µM | compound autofluorescence, ex339/em460 nm, NADH buffer; active compounds read high; 1 = no-compound wells, NADH background | 5.5% of 65,000 active | AID 709, 2007;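 active means at 10 µM, mean starting fluorescence two-fold or more over control wells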;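 further: signal is the first read of a kinetic run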
# A340 absorber – compound light absorbance at 340 nm, profiling panel, artefact control, biochemical, MLSMR library, data from PS, PMK, MK assays | compound absorbance at 340 nm, fold over control | fold change at 10 µM | 65,000 tested, under 10 active;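 active means at 10 µM dose, initial 340 nm absorbance at least 2 fold that of control wells; inactive means change under 2 fold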;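 further: initial absorbance extrapolated from kinetic A340 decline of NADH oxidation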
# Htt clearance – clearance of mutant huntingtin inclusions, primary screen, imaging, HeLa Exon1htt(103Q)mCFP, confocal imaging; aggregate imaging; zero = plate's median compound well; inhibition, % at 1.5 µM; 0.42% of 47,000 active; AID 853, 2007;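 active means inhibition of aggregate fluorescence above about 70%, also judged a hit by eye on the cell image, limit read from the data, passing the limit was not always enough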;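 further: cells exposed to compound for three days before fixation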
# M1 antag – antagonists of rat M1 muscarinic receptor; 3.4% of 64,000 active; AID 628, 2007; Muscarinic acetylcholine receptor M1 (Rattus norvegicus), P08482; B-score at 10 µM; CHO-M1 cells, Fluo-4 calcium, ACh EC80 antagonist mode; active compounds read low;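 active means calcium fluorescence response, raw or row-and-column corrected B-score, differing from the plate sample mean either way at a set confidence level, mostly lower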
# Target sequence (P08482 whole entry, looked up): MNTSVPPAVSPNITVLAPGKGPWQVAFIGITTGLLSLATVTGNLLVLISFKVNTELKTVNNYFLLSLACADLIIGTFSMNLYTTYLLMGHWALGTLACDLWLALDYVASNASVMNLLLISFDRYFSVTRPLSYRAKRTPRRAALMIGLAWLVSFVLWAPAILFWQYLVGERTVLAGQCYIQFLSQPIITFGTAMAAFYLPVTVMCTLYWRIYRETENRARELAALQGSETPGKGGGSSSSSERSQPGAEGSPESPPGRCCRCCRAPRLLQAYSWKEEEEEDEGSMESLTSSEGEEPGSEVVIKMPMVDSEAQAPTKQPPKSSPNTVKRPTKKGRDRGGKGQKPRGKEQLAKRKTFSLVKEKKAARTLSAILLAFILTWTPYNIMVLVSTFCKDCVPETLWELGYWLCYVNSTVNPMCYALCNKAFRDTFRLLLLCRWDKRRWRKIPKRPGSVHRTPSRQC
# * = called active by the depositor; ? = inconclusive; · = no result given.
SMILES,M1 ag,NADH coupling,Autofluor 339,A340 absorber,Htt clearance,M1 antag
O=C(Nc1ccccc1-c1nc2ccccc2o1)c1ccc2c(c1)OCCO2,0.536,4.0%,3.26*,1.02,-18.3,0.00654
CN(C)CCCNc1cn[nH]c(=O)c1Cl,·,·,·,·,42.0,·
CC1CCN(c2nc3ccccc3nc2C(C#N)C(=O)OC2CCCCC2)CC1 (configuration not stated),3.18,6.0%,1.16,1.05,33.2,1.49*
O=C(Nc1nc(-c2ccccc2)cs1)C1CCCCN1S(=O)(=O)c1ccccc1 (configuration not stated),0.394,3.0%,1.05,0.98,·,-0.684
CCCN(CC(=O)c1cc(C)n(C)c1C)S(=O)(=O)c1cccc(C(F)(F)F)c1,0.601,15.0%,2.93*,1.01,29.9,0.81
CN1CCc2c(C#N)c(N3CCCCC3)nc(N3CCOCC3)c2C1,-1.29,6.0%,1.58,1.12,·,-0.375
O=C(Cc1cccs1)Nc1nnc(-c2ccncc2)s1,0.0121,5.0%,2.21*,1.11,·,0
CCOC(=O)C1CCCN(C(=O)c2cn(C)c3ccc(S(=O)(=O)N(C)C)cc3c2=O)C1 (configuration not stated),0.217,3.0%,1.07,1.13,?,0.97*
O=C(CCCN1C(=O)CSc2ncccc21)N1CCN(Cc2ccccc2)CC1,-0.554,5.0%,1.08,1.01,·,0.531
Cc1c(C(=O)N2CCOCC2)sc2nc(-c3ccccc3)cn12,-0.459,7.0%,1.08,1,52.8,1.14
O=S1(=O)c2cccc3cccc(c23)N1Cc1nnc(-c2ccccc2Br)o1,2.79,5.0%,1.72,1,1.7,-1.66
CCc1nn(CC(=O)O)c(=O)c2ccccc12,0.0312,5.0%,1.14,1.04,-66.6,-0.373
CC(C)Sc1nc(N)c2c3c(sc2n1)CN(C)CC3,-0.6,11.0%,1.96,1.06,·,0.0404
c1csc(CNCCCN2CCOCC2)c1,·,·,·,·,-30.0,·
CCCCCCCOc1ccc(OC(=O)c2cccnc2)cc1,·,·,·,·,26.6,·
Cc1cc(C)c2c(N)c(C(=O)Nc3ncc(C)s3)sc2n1,·,·,·,·,-12.6,·
Cc1ccc(-c2ccc(/C=C3\C(=O)ON=C3c3ccccc3)o2)c([N+](=O)[O-])c1,·,·,·,·,-12.8,·
CCCCSc1nc2c(cc1C#N)CCC2,0.575,6.0%,1.13,1,-30.6,-0.103
Cc1nc(NCc2ccco2)c(C#N)c2c1COC(C)(C)C2,0.58,7.0%,2.72*,1.05,·,0.117
COC(=O)c1ccc(-c2nc3ccccc3o2)cc1,0.0467,2.0%,4.57*,1.06,·,-1.44
O=C(CCCc1cccs1)N1CCN(S(=O)(=O)c2ccccc2Br)CC1,-0.821,5.0%,1.09,1,16.2,0.00988
O=C1CCCC2=C1C1(CCCCC1)N=C(Nc1nc3ccccc3s1)N2,0.54,7.0%,2.3*,1.07,·,-0.263
CCCCC(SCC(=O)Nc1ccccc1)C(=O)O (configuration not stated),0.198,3.0%,1.09,1.06,-5.0,-0.592
O=C(O)c1ccccc1NS(=O)(=O)c1cccc2cccnc12,0.0144,5.0%,1.12,1.01,77.4*,-1.51
O=C(Nc1ccc2oc(-c3ccc(F)cc3)nc2c1)c1ccccc1F,-0.893,9.0%,2.98*,1.09,-19.4,-0.00385
SMILES,M1 ag,NADH coupling,Autofluor 339,A340 absorber,Htt clearance,M1 antag
COc1ccc(N2CC(C)Cn3c2nc2c3c(=O)[nH]c(=O)n2C)cc1 (configuration not stated),1.19,7.0%,1.11,1.03,-16.1,0.049
CCN1CCN(Cc2c(O)c(Cl)cc3c(C)cc(=O)oc23)CC1,0.578,0.0%,2.22*,1.13,6.1,-0.272
CSc1nc2ccc(S(=O)(=O)N3CCCCC3)cc2s1,·,·,·,·,36.1,·
Nc1ccc(-c2nc3ccccc3[nH]2)cc1,0.496,3.0%,2.13*,1.14,·,0.341
Cc1c(C)c2cc(Cl)c(O)c(CN3CCCC(C)C3)c2oc1=O (configuration not stated),-0.556,4.0%,2.35*,1.06,-10.3,0.121
CC(=O)c1c(C)[nH]c(C(=O)Nc2cc(C)ccc2C)c1C,-0.0425,6.0%,1.05,1,-17.2,-0.0345
Cc1ccc2oc(-c3ccc(NC(=O)CC(C)C)cc3)nc2c1,0.561,3.0%,2.2*,1.09,·,0.0783
COc1cc(NC(=O)CN2c3cccc4cccc(c34)S2(=O)=O)cc(OC)c1OC,-0.0855,14.0%,2.56*,1.09,-8.5,-0.641
Nc1c(C(=O)Nc2ccc(Cl)cc2)oc2ccccc12,0.0328,11.0%,2.12*,1.14,17.6,0.401
COc1ccc(-c2nc(C#N)c(NCc3ccccc3Cl)o2)cc1,0.419,1.0%,3.06*,1.1,23.9,0.194
N#Cc1nc(-c2ccco2)oc1N1CCOCC1,-0.116,14.0%,3.92*,1.04,46.9,0.0586
N#Cc1c(N)nc2c(c1-c1ccncc1)CCCCCC2,-0.863,9.0%,2.15*,1.09,·,-0.132
Cc1onc(-c2ccccc2Cl)c1C(=O)Nc1ccc(F)c(F)c1,-0.0835,7.0%,1.08,1.02,·,-0.0642
Cc1snc(S(=O)(=O)Cc2ccccc2Cl)c1C#N,·,·,·,·,-49.6,·
CCSc1nnc(-c2ccc(Cl)cc2Cl)o1,0.0702,9.0%,1.1,1.05,·,1.97*
c1ccc2c(c1)nc(NCC1CCCO1)c1nnnn12 (configuration not stated),-0.732,3.0%,2.11*,1.08,·,-0.464
CCOC(=O)c1cc(-c2ccncc2)nc2c1c(C)nn2C,3.66,12.0%,5.06*,1.04,·,-1.19
Cc1ccc(S(=O)(=O)N2CCN(c3ncnc4c3cnn4-c3ccccc3)CC2)cc1,0.706,6.0%,1.11,1.01,-26.9,-0.238
COCCNc1oc(-c2ccc(C)cc2)nc1C#N,-0.29,3.0%,2.49*,1.02,9.8,0.281
Cn1c(SCC2CCCCC2)nnc1-c1ccncc1,0.0561,10.0%,1.14,0.95,·,0.105
CCOc1cc(C(=O)Nc2ccc(N3CCN(S(C)(=O)=O)CC3)cc2)cc(OCC)c1OCC,0.0102,1.0%,1.05,1.01,-31.1,0.0551
CCOC(=O)c1[nH]c(C)c(/C(O)=C2\C(=O)C(=O)N(CCN(C)C)C2c2ccco2)c1C (configuration not stated),-0.457,10.0%,0.98,1.09,·,-2.35*
CCOC(=O)c1ccccc1NC(=O)c1cccc2c1C(=O)N(C1CCN(C(=O)OCC)CC1)C2,-0.0846,3.0%,1.13,1.01,36.8,0.0222
O=[N+]([O-])c1ccc(-c2cc(-c3ccncc3)nc3ccc4ccccc4c23)cc1,·,·,·,·,24.0,·
Cc1ccc2c(c1)-c1ccccc1S(=O)(=O)N2,-0.118,5.0%,3.72*,1.03,-0.1,-0.0206
CC(C)c1nc(N2CCCC2)c(C#N)c2c1CCCC2,0.566,1.0%,2.12*,1.05,15.8,0.734
Nc1ccc(C(=O)OCCCc2nc3ccccc3[nH]2)cc1,0.325,4.0%,1.04,0.99,·,0.859*
